According to PubChem BioAssay AID619 (University of Pittsburgh Molecular Library Screening Center, 2007):
The whole screen tested about 97,000 compounds, of which about 520 (0.54%) were called active.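 The calls were made as follows: active = inhibition of 50% or more in the single-concentration screen; inactive = inhibition below 50%.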 Only a selection was taken, and actives are over-represented in it overall.

What follows are molecules tested against Serine/threonine-protein kinase PLK1 (Homo sapiens) (UniProt P53350) (assay: Plk1 peptide phosphorylation blockers – biochemical, TR-FRET, primary screen (AID 619;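 also: 0% = DMSO max control and 100% = H-89 dihydrochloride min control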)). Conditions: recombinant PLK1 kinase, at 10 µM, active compounds read high.
Chain of Serine/threonine-protein kinase PLK1 (Homo sapiens) (P53350 whole entry, looked up): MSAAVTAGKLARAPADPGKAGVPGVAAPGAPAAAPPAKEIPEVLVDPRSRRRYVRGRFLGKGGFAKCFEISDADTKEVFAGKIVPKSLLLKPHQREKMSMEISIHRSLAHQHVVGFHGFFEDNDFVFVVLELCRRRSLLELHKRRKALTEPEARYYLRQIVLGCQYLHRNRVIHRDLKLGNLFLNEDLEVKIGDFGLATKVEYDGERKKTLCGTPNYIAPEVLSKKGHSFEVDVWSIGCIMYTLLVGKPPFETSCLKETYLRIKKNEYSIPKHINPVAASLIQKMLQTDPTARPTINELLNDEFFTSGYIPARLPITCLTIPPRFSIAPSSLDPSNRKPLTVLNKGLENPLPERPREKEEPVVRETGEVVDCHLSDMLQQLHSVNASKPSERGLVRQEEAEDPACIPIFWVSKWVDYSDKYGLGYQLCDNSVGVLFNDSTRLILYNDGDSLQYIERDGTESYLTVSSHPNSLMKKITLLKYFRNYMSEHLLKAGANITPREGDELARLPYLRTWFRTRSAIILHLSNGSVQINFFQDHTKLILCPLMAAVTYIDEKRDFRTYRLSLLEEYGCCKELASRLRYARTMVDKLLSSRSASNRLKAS

inhibition, inactive:
COc1ccc(CC(=O)Nc2sc(Cc3ccccc3)c(C)c2C(N)=O)cc1 -12%
COC(=O)C1=C(C)N=C2SC(C)C(=O)N2C1/C=C/c1ccccc1 (centres undefined) -12.6%
Cc1ccccc1OCc1nnc(SCC(=O)N2c3ccccc3Sc3ccc(Cl)cc32)o1 3.98%
CNC(=O)CSc1nnc(CCc2ccccc2)n1-c1ccccc1 -5.54%
COC(=O)CNS(=O)(=O)c1ccc(OC)cc1 -2.7%
CCCC(=O)C1CCN(Cc2ccccc2)CC1 -5.07%
c1ccc(CCC2=NCCn3cccc32)cc1 -1.03%
COc1ccc(C(C(=O)NCc2ccccc2)N(Cc2cccs2)C(=O)c2cnccn2)cc1 (centres undefined) -8.73%
CC(=O)c1cnn(-c2cc(Oc3ccc(F)cc3)ncn2)c1C -5.47%
O=C(Nc1nnc(SCc2c(Cl)cccc2Cl)s1)C1CCCO1 (centres undefined) 2.16%
Cc1nn(C)c(Oc2ccccc2)c1[N+](=O)[O-] -6.21%
COC(=O)c1ccc(CSc2nnc(NC(C)C)s2)cc1 -15%
O=C(Nc1ccc(S(=O)(=O)N2CCc3ccccc3C2)cc1)c1ccccc1 -9.1%
O=C(Nc1ccc2c(c1)CCC2)c1cccc(S(=O)(=O)N2CCN(c3ccc(F)cc3)CC2)c1 -5.86%
C=CCn1c(Cn2nnc3ccccc32)nnc1SCC(=O)N/N=C/c1cc(Br)cc(OC)c1O -6.54%
COCC(=O)Nc1ccc(Br)cc1 2.4%
CCCC(C(=O)n1nc(C)cc1C)C(NS(=O)(=O)c1ccc(C)cc1)c1ccccc1 (centres undefined) -12%
CN1CCN(c2ccc(NC(=O)COc3ccc(Cl)cc3Cl)cc2)CC1 3%
CCOC(=O)N1CCN(C(c2cccnc2)c2ccc3cccnc3c2O)CC1 (centres undefined) 5.49%
CCc1ccccc1NC(=O)c1cccs1 -6.58%
O=C(c1ccc(F)cc1)c1c[nH]c(C(=O)NCc2cccnc2)c1 3.12%
Cc1c(Cl)c([N+](=O)[O-])nn1Cc1ccc(C(=O)N/N=C\c2cc(Cl)ccc2O)o1 -11.3%
O=C(NCCCN1CCOCC1)c1cc2c(s1)CCC2 12.4%
Cc1ccccc1-n1c(C)cc(/C=N/NC(=O)c2ccc(CN3CCOCC3)cc2)c1C -16%
O=C(Nc1ccc2c(c1)OCCO2)C(c1ccc(F)cc1)N1CCCCC1 (centres undefined) 1.96%
O=C(Nc1ccc(F)c(Cl)c1)C1CCN(S(=O)(=O)c2cccnc2)CC1 -7.65%
O=C(CNC(=O)Cc1ccccc1)NCC(=O)OCC(=O)c1ccccc1Cl -4.92%
Cc1[nH]n(-c2ccc([N+](=O)[O-])cc2)c(=O)c1C=NCCN1CCN(C(=O)c2ccccc2F)CC1 -16.1%
Cc1ccc(S(=O)(=O)NCC(=O)N2CCN(c3ccccn3)CC2)cc1 -12%
O=C(O)CCC(=O)NCc1ccc(C(=O)O)cc1 -9.7%
O=C(/C=C/Nc1ccccc1OC(F)(F)F)C(F)(F)F -3.23%
CCCc1nnc(NC(=O)c2cccs2)s1 -6.49%
Cc1nc2cc(NC(=O)CSc3nc4c(C)cccc4cc3C#N)ccc2s1 -34.1%
Cc1ccc(N2C(=O)C(Cc3ccccc3)NC2=S)cc1 (centres undefined) -4.76%
Cc1ccc(Nc2nc(C)cc(C)c2C(N)=O)cc1 -8.3%
CCn1c(C)nc2c1C(=O)c1ccccc1C2=O -6.21%
Cc1ccc(NC(=S)Nc2ncccc2C)c(C)c1 -6.19%
c1cncc(-c2nnc3n2C2(CCCCC2)Cc2ccccc2-3)c1 -8.5%
CCc1c(C)nc2cc(C)[nH]n2c1=O -1.93%
CCN1CCN(C(=O)c2cc3cc4ccc(OC)cc4nc3s2)CC1 -4.82%
CC1CCN(S(=O)(=O)c2ccc(S(=O)(=O)NCc3ccco3)cc2)CC1 -3.69%
COc1nc(-c2ccc(Cl)cc2)ccc1-c1noc(-c2cccs2)n1 -90.7%
Cc1ccc(NC(=O)c2ccc(CSc3ncnc4nc[nH]c34)cc2)c(C)c1 27.2%
COc1cccc(/C=N/NC(=O)C(=O)N2CCCC2)c1 -9.34%
Cc1ccc(S(=O)(=O)N(C)CC(=O)NC2CCCC2)cc1 -5.15%
COc1ccc(-c2nc(CS(=O)CC(=O)N3CCc4ccccc4C3)c(C)o2)cc1 (centres undefined) -0.36%
C=CCn1c(SCC(=O)c2c(N)n(C)c(=O)n(C)c2=O)nc2sc(CC)cc2c1=O -9.06%
CCOc1ccccc1C1CC(c2ccc(Cl)cc2)Nc2nc(N)nn21 (centres undefined) -12.7%
CCOC(=O)c1c(NC(=S)Nc2ccccc2)sc2c1CCN(C)C2 -13.1%
CCCc1nc(NCc2ccc3c(c2)OCO3)c2nnn(Cc3ccccc3Cl)c2n1 -9.3%
CCN(CC)CCNc1ccc(Cl)cc1[N+](=O)[O-] -12.3%
CCOc1ccc(S(=O)(=O)N2CCCCCC2)c2ccccc12 -17.7%
COc1ccc(C(C#N)N2N=C(C)CC2(C)C)cc1 (centres undefined) -2.1%
O=C(c1cccc(F)c1)N1CCC(O)(c2cccnc2)CC1 -11.3%

inhibition, active:
Cc1ccc(-c2nc(CS(=O)CC(=O)NC3CCCC3)c(C)o2)cc1 (centres undefined) 62.6%
CCn1c(SCCC(C)C)nnc1-c1c[nH]c2ccccc12 57.8%
CSc1nc(C)nc2c1c(=O)n(C)c(=O)n2C 68.3%
Cc1ccccc1CSCCNC(=O)c1ccc(N(C)S(=O)(=O)c2ccccc2)cc1 57.1%
CC1CSc2nnc(CCc3ccccc3)n21 (centres undefined) 85.2%
